# MITF inh: inhibitors of human MITF | AlphaScreen MITF homodimerization, bead proximity signal | inhibition, % at 2.6 µM | actives 0.91% (n = 650,000) | AID 1259374; in the data active means inhibition above about 50%;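 further: 0% = vehicle wells with protein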
# FBW7 act: human FBW7 E3 ligase activation, primary screen. Q969H0. AlphaScreen FBW7–phospho-cyclin E peptide binding, activator screen. normalized activity (activation), % at 26.1 µM. actives 0.13% (n = 650,000). AID 1259310; in the data active means normalized activity above about 1.9%;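 further: purified mutant Fbw7 with reduced substrate affinity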
# Target sequence (Q969H0 whole entry, looked up): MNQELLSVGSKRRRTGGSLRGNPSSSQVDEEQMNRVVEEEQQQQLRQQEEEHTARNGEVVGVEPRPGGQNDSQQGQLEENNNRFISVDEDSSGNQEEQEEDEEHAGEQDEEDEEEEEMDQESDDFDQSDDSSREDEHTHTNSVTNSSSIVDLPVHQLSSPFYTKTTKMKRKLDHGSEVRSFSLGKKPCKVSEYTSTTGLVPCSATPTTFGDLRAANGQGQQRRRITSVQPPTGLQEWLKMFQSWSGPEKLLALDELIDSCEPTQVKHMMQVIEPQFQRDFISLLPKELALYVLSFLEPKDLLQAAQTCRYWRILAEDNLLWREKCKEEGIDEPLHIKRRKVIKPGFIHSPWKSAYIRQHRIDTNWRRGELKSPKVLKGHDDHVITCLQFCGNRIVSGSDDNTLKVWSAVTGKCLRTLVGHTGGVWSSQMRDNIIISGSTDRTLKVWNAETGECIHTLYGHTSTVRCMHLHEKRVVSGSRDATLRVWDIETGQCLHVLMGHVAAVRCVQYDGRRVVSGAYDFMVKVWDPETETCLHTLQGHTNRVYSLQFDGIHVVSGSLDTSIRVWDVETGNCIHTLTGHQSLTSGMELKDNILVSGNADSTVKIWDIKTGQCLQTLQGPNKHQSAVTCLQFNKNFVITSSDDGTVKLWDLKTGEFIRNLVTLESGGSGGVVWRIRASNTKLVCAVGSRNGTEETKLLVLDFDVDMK
# TEAD-YAP block: TEAD-YAP interaction inhibition; HEK-TIYL cells, TEAD-Gal4/YAP UAS-luciferase luminescence; inhibition, % at 9.12 µM; actives 1.4% (n = 640,000); in the data active means inhibition above about 32%;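 further: 0% = median of test compound wells and 100% = reference inhibitor wells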
# GPR151 activ: activators of human GPR151. Q8TDV0. PathHunter beta-arrestin GPR151 cells, luminescence. activation, % at 11.2 µM. actives 1% (n = 650,000). AID 1508602; in the data active means activation above about 4.9%;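 further: 0% = median of compound wells and 100% = cells with positive control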
# GPR151 confirm: human GPR151 activation, confirmation screen; shares compounds with GPR151 activ; GPR151 PathHunter beta-arrestin cells, luminescence, 90 min; % of EA-reagent control over plate median; activation, % at 11.2 µM; 6,700 tested, under 10 active; AID 1508609;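 active means mean percent activation across replicates above the confirmation screen cutoff of 4.91%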
# GPR119 ag: activates human GPR119 in a GPR151 counter-screen | shares compounds with GPR151 activ | GPR119 PathHunter beta-arrestin cells, luminescence, 90 min; 0 = compound-well median, 100 = enzyme-acceptor control | activation, % at 11.2 µM | actives 0.3% (n = 6,700);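 active means mean percent activation in the counterscreen above 29.09%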;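 further: counterscreen on off-target GPR119 to flag nonselective hits from the GPR151 activator screen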
# The depositor's hits bear a star; x = no result given. An excerpt weighted towards active compounds, which were near 3.4% of everything screened.
SMILES,MITF inh,FBW7 act,TEAD-YAP block,GPR151 activ,GPR151 confirm,GPR119 ag
Cc1nc2c(c(=O)[nH]1)CN(C(=O)C1(c3cccc(F)c3)CCCC1)CC2,-0.2,0.1,2.8,6.5*,-0.1,5.3
c1ccc(CNc2nc(Nc3ccc4ncccc4c3)nc3c2ncn3-c2ccccc2)cc1,-4.2,0.0,-4.4,1.5,x,x
COC(=O)CCC(=O)Nc1ccccc1NC(=O)CCC(=O)OC,4.9,-0.1,-0.1,5.0*,0.3,10.2
CCC(=O)/C=C1/Sc2ccc(OC)cc2N1CCO,-6.7,-0.2,-3.3,-0.6,x,x
Cc1sc(C(=O)O)cc1[N+](=O)[O-],-0.3,0.0,-0.4,0.2,x,x
O=C(NC1CCCC1)N1CCN(c2nc3ccc(F)cc3s2)CC1,6.0,-0.1,-1.7,6.4*,0.3,6.2
COc1ccc(Cc2nnc(SCC(=O)Nc3ccc(C)c([N+](=O)[O-])c3)o2)cc1,9.9,-0.1,8.5,7.4*,-0.1,-8.5
NC(c1nc2ccc(-c3ccncc3)cc2[nH]1)c1ccc(F)cc1F (stereo not given),34.0,-1.0,-21.0,0.8,x,x
C=CCn1c(C(=O)OCC)cc2oc(C)cc21,-6.7,-0.1,3.6,5.7*,-0.1,5.9
CCOCCCNc1nc2ccccc2n2nnnc12,7.3,0.1,-14.7,-0.7,x,x
O=C(CSc1ccc2nnc(-c3cccnc3)n2n1)N1CCCCCC1,10.3,0.3,2.5,-1.2,x,x
O=C1/C(=C\c2cccnc2)Oc2cc(O)ccc21,-29.2,0.1,8.9,1.3,x,x
C[C@H](O)[C@H]1NC(=O)[C@@H]2C[C@H](NC(=O)c3cccc(Br)c3)CN2C1=O,-1.8,0.0,-16.1,1.9,x,x
COc1ccc(NC(=O)CSc2nnc(C(F)(F)F)n2C)c([N+](=O)[O-])c1,15.5,-0.1,19.5,-0.8,x,x
COC(=O)Nc1ccc(SCC(=O)c2ccccc2)cc1,2.6,0.2,-2.2,1.9,x,x
CCC1CCCCN1C(=O)CSc1nc2nc(C)c(Cc3ccccc3C)c(C)n2n1 (stereo not given),1.3,0.1,10.0,5.2*,-0.3,1.2
Cc1cccn2c(CN3CCN(c4ccncc4)CC3)c(C(=O)N3CCCCC3)nc12,-11.4,0.1,8.3,5.2*,0.0,4.8
Clc1cccc(CSc2ccc3nnc(-c4ccncc4)n3n2)c1,-4.3,0.0,-0.7,-0.4,x,x
Cc1ccc(C(C)(C)C)cc1SC1CC(=O)C2OCC1O2 (stereo not given),10.5,0.1,3.5,0.7,x,x
O=C1COc2cc(S(=O)(=O)CCC(=O)N3CCCCCC3)ccc2N1,7.9,-0.1,4.2,5.1*,0.8,-3.4
CC(C)CCN1C(=O)CC(NNC(=O)c2ccc(F)cc2)C1=O (stereo not given),-0.1,0.1,-8.0,5.7*,0.7,2.1
CN(C)C(=O)NCCn1cnc2c1c(=O)n(C)c(=O)n2C,13.2,0.4,3.3,6.2*,-1.5,-2.0
CCn1c(SCc2nc(-c3cccs3)no2)nnc1-c1ccco1,-139.1,0.0,-2.7,6.9*,-0.1,6.9
Cn1c(NC(=O)c2ccco2)c(-c2cccs2)c(=O)c2ccccc21,7.2,-0.1,5.9,6.6*,0.1,-3.1
COc1ccc(S(=O)(=O)N(C)Cc2ccccc2)cc1C,3.6,0.0,-2.9,11.2*,-0.3,-6.2
CC(C)(C)OC(=O)N[C@H]1CCC[C@@H](NC(=O)c2cccc(-n3cc(NC(=O)Cc4ccccc4)cn3)c2)C1,1.0,0.0,-1.4,5.4*,-0.4,-10.2
Cc1cc(S(=O)(=O)NCc2ccncc2)c(C)cc1Cl,16.5,0.0,16.6,0.3,x,x
CCOc1cc(/C=N/NC(=O)c2cc(-c3ccc(C)o3)[nH]n2)ccc1O,15.4,0.1,21.2,7.0*,-0.3,-7.9
COc1cccc(CN2CCNC(=O)C2CC(=O)N(C)Cc2nc(C)cs2)c1OC (stereo not given),-12.8,-0.1,-3.3,5.7*,-0.8,-16.9

# Assay outcomes deposited in PubChem by The Scripps Research Institute Molecular Screening Center.
